Experimental data: PubChem BioAssay (Tox21)
Inconclusive results are not listed. A call without a number means that no potency is given here. Activity calls are given as the source filed them. Calls follow the shape of the dose curve; as a rule, active = well fitted cell-killing curve with a large enough effect in the repeat runs; inconclusive = weak or mixed curves, or effect the other way; inactive = flat fitted curve, though single readings scatter.

Test: Nuclear factor erythroid 2-related factor 2/antioxidant responsive element (Nrf2/ARE) small molecule agonists: qHTS cell viability counter screen in human keratinocytes (AID 1919968); also: nearly all actives have a fitted effect of over 55% in size
Settings: KeratinoSens HaCaT ARE cells viability, CellTiter-Fluor, 24 h; series mostly up to 92.4 µM
From the text: U.S. Tox21 Program National Center for Advancing Translational Sciences [NCATS] Division of Preclinical Innovation [DPI] U.S. Environmental Protection Agency [EPA] National Institutes of Environmental Health Sciences [NIEHS] National Toxicology Program [NTP] U.S. Food and Drug Administration [FDA] Tox21 Assay Overview: Oxidative stress has been implicated in the pathogenesis of a variety of diseases ranging from cancer to neurodegeneration. The antioxidant response element (ARE) signaling pathway plays an important role in the amelioration of oxidative stress. The KeratinoSens (Givaudan, Switzerland) is an in vitro test method which quantifies luciferase induction as a measure of activation of Keap1-Nrf2-antioxidationt/electrophile response element (ARE) dependant pathway in HaCaT human keratinocytes stably transfected with a selectable plasmid. The KeratinoSens assay is a cell-based assay with a reporter cell line to detect potential skin sensitizers by their ability to induce the Nrf2/ARE-response. The activation of the report gene under culture conditions can be detected by ONE-Glo Luciferase Assay System (Promega, Madison, WI). This cell line has been used to screen the Tox21 10K compound library to identify agonists that induce oxidative stress. The cytotoxicity of the Tox21 compound library against the KS-ARE cell line was tested in parallel by measuring the cell viability using CellTiter- Fluor assay system (Promega, Madison, WI) in the same wells.
Tox21 Assay Protocol Summary: HaCaT derived cell line KeratinoSens were dispensed at 1,500 cells/5uL/well in 1536-well white wall/solid bottom plates using a Multidrop Combi (ThermoFisher Scientific, Waltham, MA) dispenser. After the assay plates were incubated at 37 C/5% CO2 for 5 h, 23 nL of compounds dissolved in DMSO, positive controls or DMSO only was transferred to the assay plate by a pintool workstation (Kalypsys, San Diego, CA). The plates were incubated at 37 C/5% CO2 for 23 h, followed by addition of 1uL/well of CellTiter-Fluor reagent into the assay plates using a Flying Reagent Dispenser (Aurora Discovery, San Diego, CA) for cell viability readout that measures cytotoxicity. After 1 h incubation at 37 C/5% CO2 the fluorescence intensity was measured using a ViewLux (PerkinElmer, Shelton, CT) plate reader.
Potency is read from the fitted curve at half-maximal effect.

Row | SMILES | Potency | activity change, negative = cytotoxicity
1 | ClC(Cl)(Cl)c1ccc(C(Cl)(Cl)Cl)cc1 | inactive | 
2 | CCCCO | inactive | 
3 | COC=O |  | -1.85% [at 8.39 µM] (inactive)
4 | O=C1CCCCC1C1CCCCC1 (stereo not given) | inactive | 
5 | Cc1ncc(COP(=O)(O)O)c(C=O)c1O | inactive | 
6 | CN(C)CC[C@@H](c1ccc(Cl)cc1)c1ccccn1 | inactive | 
7 | Cn1cnc2c(=O)[nH]c(N)nc21 | inactive | 
8 | O=C(c1ccccc1)c1cc(Cl)ccc1O | inactive | 
9 | Cc1cc(NC(=O)C(=O)O)cc(C)c1Oc1ccc(O)c2c1CCC2 | inactive | 
10 | O=C(C(=O)c1ccc(Br)cc1)c1ccc(Br)cc1 |  | -1.93% [at 19 µM] (inactive)
11 | CO[Si](C)(OC)OC | inactive | 
12 | CN(C)CC/C=C1\c2ccccc2COc2ccccc21 | inactive | 
13 | C[C@@H]1CN(c2c(F)c(F)c3c(=O)c(C(=O)O)cn(C4CC4)c3c2F)C[C@H](C)N1 |  | -4.39% [at 19 µM] (inactive)
14 | O=C(N[C@H](CO)[C@H](O)c1ccc([N+](=O)[O-])cc1)C(Cl)Cl | inactive | 
15 | CC1(C)C(=O)N(Cl)C(=O)N1Br | inactive | 
16 | O=C(O)Cn1cnnn1 | inactive | 
17 | CC(C)(c1ccccc1)c1ccccc1 | inactive | 
18 | O=C(/C=C/c1ccc(O)c(O)c1)O[C@@H]1C[C@@](OC(=O)/C=C/c2ccc(O)c(O)c2)(C(=O)O)C[C@@H](O)[C@@H]1O | inactive | 
19 | CCCCCCCCCCC[C@@H](C[C@@H]1OC(=O)[C@H]1CCCCCC)OC(=O)[C@H](CC(C)C)NC=O | inactive | 
20 | O=C1CCCCCO1 | inactive | 

Row | SMILES | Potency | activity change, negative = cytotoxicity
21 | C=Cc1ccncc1 | inactive | 
22 | CCCCCCCCC(=O)OCC(C)OC(=O)CCCCCCCC (stereo not given) | inactive | 
23 | CCCCCCCC/C=C/CCCOC(C)=O | inactive | 
24 | CO/N=C(/C(=O)N[C@@H]1C(=O)N2C(C(=O)[O-])=C(C[n+]3ccn4ncccc43)CS[C@H]12)c1nsc(N)n1 | inactive | 
25 | CC(=O)c1c(C)c([N+](=O)[O-])c(C(C)(C)C)c([N+](=O)[O-])c1C | inactive | 
26 | O=C(O)CCCCCCCCCCCBr | inactive | 
27 | CCC(C)(CCC(C)C)C(=O)O (stereo not given) | inactive | 
28 | CC(=O)SCc1ccco1 | inactive | 
29 | CCN(CC)CCNC(=O)COc1ccc(OC)cc1 | inactive | 
30 | CC(Oc1c(Cl)cccc1Cl)C1=NCCN1 (stereo not given) | inactive | 
31 | CCOc1ccc2nc(S(N)(=O)=O)sc2c1 | inactive | 
32 | CCCCC[Si](OCC)(OCC)OCC | inactive | 
33 | O=C(NO)C1(NS(=O)(=O)c2ccc(Oc3ccc(F)cc3)cc2)CCOCC1 | inactive | 
34 | Cc1c[nH]c(=O)[nH]c1=O | inactive | 
35 | CN(C)CCOc1ccc(/C(=C(/CCCl)c2ccccc2)c2ccccc2)cc1 | 22.8 µM (active) | 
36 | OC[C@H]1O[C@@H]2O[C@H]3[C@H](O)[C@@H](O)[C@@H](O[C@H]4[C@H](O)[C@@H](O)[C@@H](O[C@H]5[C@H](O)[C@@H](O)[C@@H](O[C@H]6[C@H](O)[C@@H](O)[C@@H](O[C@H]7[C@H](O)[C@@H](O)[C@@H](O[C@H]8[C@H](O)[C@@H](O)[C@@H](O[C@H]9[C@H](O)[C@@H](O)[C@@H](O[C@H]1[C@H](O)[C@H]2O)O[C@@H]9CO)O[C@@H]8CO)O[C@@H]7CO)O[C@@H]6CO)O[C@@H]5CO)O[C@@H]4CO)O[C@@H]3CO | inactive | 
37 | C=O | inactive | 
38 | CCCCC[C@H](O)/C=C/[C@H]1[C@H](O)CC(=O)[C@@H]1C/C=C\CCCC(=O)O | inactive | 
39 | NC(=O)c1cc[n+](CC2=C(C(=O)[O-])N3C(=O)[C@@H](NC(=O)Cc4cccs4)[C@H]3SC2)cc1 | inactive | 
40 | Cc1cccc(C)c1NC(=O)CN(CC(=O)O)CC(=O)O | inactive | 
